From PubChem BioAssay (NCI)
About 83,000 compounds went through this panel and 20% of them were active in at least one assay; those are over-represented in the sample as a whole.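 A percent growth of 40 corresponds to 60% growth inhibition; 0 means no net growth; -100 means all cells died. Active threshold: below 10.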 Active and inactive are the calls of the source.

How the values were obtained:
Assay in all cases: NCI-60 one-dose screen, 48 h (100 = growth as untreated, 0 = no growth, -100 = all killed)
SK-MEL-2 melanoma = details: 10 µM unless noted
EKVX NSCLC = details: 10 µM unless noted
SN12C renal = details: 10 µM unless noted
UO-31 renal = details: 10 µM unless noted
TK-10 renal = details: 10 µM unless noted
ACHN renal = details: 10 µM unless noted
CAKI-1 renal = details: 10 µM unless noted
A498 renal = details: 10 µM unless noted
CCRF-CEM leukemia = details: 10 µM unless noted
MOLT-4 leukemia = details: 10 µM unless noted
SR leukemia = details: 10 µM unless noted
RPMI-8226 leukemia = details: 10 µM unless noted
OVCAR-8 ovarian = details: 10 µM unless noted
OVCAR-5 ovarian = details: 10 µM unless noted
OVCAR-4 ovarian = details: 10 µM unless noted
SK-OV-3 ovarian = details: 10 µM unless noted
IGROV1 ovarian = details: 10 µM unless noted
OVCAR-3 ovarian = details: 10 µM unless noted
HS 578T breast = details: 10 µM
NCI/ADR-RES ovarian = details: 10 µM unless noted

Measured: growth

CCc1ccc(Nc2ncnc3c2cnn3-c2cccc(Br)c2)cc1
inactive: SK-MEL-2 melanoma 108% | EKVX NSCLC 102% | SN12C renal 101% | UO-31 renal 85.6% | TK-10 renal 107% | ACHN renal 108% | CAKI-1 renal 89.3% | A498 renal 70.7% | CCRF-CEM leukemia 131% | MOLT-4 leukemia 101% | SR leukemia 108% | RPMI-8226 leukemia 117% | OVCAR-8 ovarian 93.3% | OVCAR-5 ovarian 102% | OVCAR-4 ovarian 105% | SK-OV-3 ovarian 104% | IGROV1 ovarian 113% | OVCAR-3 ovarian 103% | HS 578T breast 103% | NCI/ADR-RES ovarian 100%

COc1ccc2c(c1)CCCC21C(=O)Nc2c(Cl)cccc21 (stereo not given)
inactive: SK-MEL-2 melanoma 43% | EKVX NSCLC 91% | SN12C renal 82.6% | UO-31 renal 82.8% | TK-10 renal 95.4% | ACHN renal 85.1% | CAKI-1 renal 54.9% | A498 renal 79.6% | CCRF-CEM leukemia 60.9% | MOLT-4 leukemia 52.1% | SR leukemia 29.6% | RPMI-8226 leukemia 82.9% | OVCAR-8 ovarian 84.6% | OVCAR-5 ovarian 92.9% | OVCAR-4 ovarian 96.1% | SK-OV-3 ovarian 71.9% | IGROV1 ovarian 88.5% | OVCAR-3 ovarian 76.3% | HS 578T breast 85.8% | NCI/ADR-RES ovarian 18.3%

O=C(NNC(=S)Nc1ccccc1)c1ccc(Nc2ncnc3c2cnn3-c2cccc(Br)c2)cc1
inactive: SK-MEL-2 melanoma 105% | EKVX NSCLC 105% | SN12C renal 96.1% | UO-31 renal 82.3% | TK-10 renal 106% | ACHN renal 106% | CAKI-1 renal 93.4% | A498 renal 102% | CCRF-CEM leukemia 108% | MOLT-4 leukemia 104% | SR leukemia 115% | RPMI-8226 leukemia 110% | OVCAR-8 ovarian 110% | OVCAR-5 ovarian 105% | OVCAR-4 ovarian 106% | SK-OV-3 ovarian 101% | IGROV1 ovarian 107% | OVCAR-3 ovarian 107% | HS 578T breast 105% | NCI/ADR-RES ovarian 105%

O=C(OCc1ccc2c(Cl)cc(Cl)c(O)c2n1)c1cc2ccccc2[nH]1
active: SK-MEL-2 melanoma -54.6% | EKVX NSCLC -71.9% | SN12C renal -60.6% | UO-31 renal -100% | TK-10 renal -94.1% | ACHN renal -96.7% | CAKI-1 renal -98% | A498 renal -78.4% | CCRF-CEM leukemia 0% | MOLT-4 leukemia -8.99% | SR leukemia 0.939% | RPMI-8226 leukemia -37.4% | OVCAR-8 ovarian -24.9% | OVCAR-5 ovarian -55.2% | OVCAR-4 ovarian -70.4% | IGROV1 ovarian -89.5% | OVCAR-3 ovarian -92.1% | HS 578T breast -14.4% | NCI/ADR-RES ovarian -35.3%
inactive: SK-OV-3 ovarian 67.5%

OC(c1cc(-c2ccc(C(F)(F)F)cc2)nc(-c2ccc(C(F)(F)F)cc2)c1)C1CCCCN1 (stereo not given)
active: SK-MEL-2 melanoma -66.6% | EKVX NSCLC -65.4% | SN12C renal -78.5% | UO-31 renal -83.6% | TK-10 renal -90.6% | ACHN renal -73.4% | CAKI-1 renal -81.6% | A498 renal -80.5% | CCRF-CEM leukemia -56.2% | MOLT-4 leukemia -57.5% | SR leukemia -64.8% | RPMI-8226 leukemia -48.4% | OVCAR-8 ovarian -64.5% | OVCAR-5 ovarian -77% | OVCAR-4 ovarian -92% | SK-OV-3 ovarian -74.3% | IGROV1 ovarian -65.2% | OVCAR-3 ovarian -90.4% | HS 578T breast -55.5% | NCI/ADR-RES ovarian -68.6%

CC[C@H](Nc1nc(C)nc(N)c1C#N)c1nc2cccc(NCc3ccc(C(=O)NO)cc3)c2c(=O)n1-c1ccccc1
inactive: SK-MEL-2 melanoma 67.2% | EKVX NSCLC 12.7% | RPMI-8226 leukemia 10.7% | OVCAR-5 ovarian 22.5% | HS 578T breast 21.6% | NCI/ADR-RES ovarian 59.4%
active: SN12C renal 7.89% | UO-31 renal -12.5% | TK-10 renal 2% | ACHN renal 2.03% | CAKI-1 renal -11.1% | A498 renal -27.1% | CCRF-CEM leukemia 6.17% | MOLT-4 leukemia 2.8% | SR leukemia 0.66% | OVCAR-8 ovarian 2.46% | OVCAR-4 ovarian 5.36% | SK-OV-3 ovarian -16.2% | IGROV1 ovarian 5.14% | OVCAR-3 ovarian 4.73%

CN1CCN(Cc2ccc(NC(=O)c3cncc(C#Cc4ncc5ccccn45)c3)cc2C(F)(F)F)CC1
active: SK-MEL-2 melanoma -8.17% | UO-31 renal 5.98% | CAKI-1 renal 1.78% | CCRF-CEM leukemia 8.69% | OVCAR-4 ovarian 7.89% | HS 578T breast 7.01%
inactive: EKVX NSCLC 43.9% | SN12C renal 24% | TK-10 renal 53.4% | ACHN renal 13.1% | A498 renal 11.4% | MOLT-4 leukemia 17.8% | SR leukemia 15.6% | RPMI-8226 leukemia 21.1% | OVCAR-8 ovarian 24.7% | OVCAR-5 ovarian 32.8% | SK-OV-3 ovarian 19.6% | IGROV1 ovarian 17.9% | OVCAR-3 ovarian 36.9% | NCI/ADR-RES ovarian 27.7%

COc1c(C(=O)/C=C/c2ccc(C)o2)c(O)cc2occc12
inactive: SK-MEL-2 melanoma 82.2% | EKVX NSCLC 68.6% | SN12C renal 82.6% | UO-31 renal 81.2% | TK-10 renal 100% | ACHN renal 97.6% | CAKI-1 renal 74.2% | A498 renal 66.6% | CCRF-CEM leukemia 84.6% | MOLT-4 leukemia 64% | SR leukemia 42.8% | RPMI-8226 leukemia 82.5% | OVCAR-8 ovarian 84.8% | OVCAR-5 ovarian 107% | OVCAR-4 ovarian 80.9% | SK-OV-3 ovarian 88.6% | IGROV1 ovarian 69.3% | OVCAR-3 ovarian 47.6% | HS 578T breast 65.8% | NCI/ADR-RES ovarian 52.2%
